BJeLR lethal: BJeLR cell viability loss; 300,000 tested, 0.17% active; inhibition, % (concentration not given with the values); BJeLR (HRASV12) viability, CellTiter-Glo ATP luminescence, 48 h; AID 1554; in the data active = inhibition above about 50%
RN4220 kill: S. aureus RN4220 growth inhibition. 330,000 tested, 0.33% active. OD600, 16 h. inhibition, % (no concentration beside the values); in the data active = inhibition above about 85%
ugtP null kill: kills S. aureus RN4220 lacking UgtP; S. aureus RN4220 ugtP deletion, OD600 growth, 16 h; growth inhibition, % (test concentration not listed); 330,000 tested, 0.54% active; AID 1259309; in the data active = growth inhibition above about 68%
Hits are given with their value; - = inactive; . = not tested or not shown. The list is not random: actives were taken first. Their share in the collection is about 0.65%.

SMILES	BJeLR lethal	RN4220 kill	ugtP null kill
O=S(=O)(/N=C(\Sc1ccccc1)c1ccccc1)c1ccc(Cl)cc1	-	.	.
FC(F)Sc1ccc(-n2c(-c3ccc(Cl)cc3)c[n+]3c2CCC3)cc1	-	-	-
CN(Cc1cccc(Cl)c1Cl)C(=O)c1cc(S(=O)(=O)N2CCOCC2)ccc1F	.	-	-
COc1cccc(NC(=S)N(CCc2c(C)[nH]c3ccccc23)Cc2cccs2)c1	.	-	-
CC(C)n1c(/C=C/[C@H](O)C[C@H](O)CC(=O)O)c(-c2ccc(F)cc2)c2ccccc21	.	-	-
Cc1[nH]c2ccccc2c1C(=O)COC(=O)c1ccc([N+](=O)[O-])s1	-	90	96
Cc1ccc(-n2nc(C(=O)N3CCOCC3)cc2-c2ccc(Cl)cc2)cc1	-	-	92
CC1Cc2ccccc2N1C(=O)CSc1nc2c(c(=O)n(C)c(=O)n2C)n1Cc1ccccc1 (stereo not given)	-	-	-
NC(=O)C1(N2CCCCC2)CCN(C(=O)CSc2nc3ccccc3[nH]2)CC1	-	-	-
COC(=O)NN=Cc1ccc([N+](=O)[O-])s1	.	-	-
O=C(NC(=S)Nc1ccc(S(=O)(=O)Nc2nccs2)cc1)c1cccnc1	-	.	.
O=C(CCCC(=O)N(CC(=O)NC1CCCC1)Cc1ccc(F)cc1)Nc1ccccn1	-	-	-
COc1ccc(C(=O)c2c(C(F)(F)F)oc3c2C(=O)c2ccccc2C3=O)cc1	-	94	-
Cc1ccc(C)c(NC(=S)NN=C2CCCCc3ccccc32)c1	.	-	-
CCCCCN=C(N)NN=Cc1c[nH]c2ccc(OC)cc12	.	-	-
CC12CC[C@H]3[C@@H](CCC4(O)C[C@H](O)CCC34C=NNC(=O)c3ccc(O)cc3)C1(O)CCC2C1=CC(=O)OC1 (stereo not given in full)	.	-	-
CCOC(=O)C1(CC)NC(c2ccc(OC)c(OC)c2)C2C(=O)N(c3cccc(C(C)=O)c3)C(=O)C21 (stereo not given)	-	-	-
Cc1nn2c(C)c(C(=O)Nc3ccccc3)cnc2c1C#N	-	-	-
O=C(CC(Sc1n[nH]c(-c2ccccc2)n1)c1ccccc1)NCc1ccccc1 (stereo not given)	-	-	-
O=C(NC(=S)Nc1ccc(S(=O)(=O)Nc2nccs2)cc1)c1ccc(F)c(F)c1	-	-	97
CC(C)CCNC(=S)Nc1ccc([N+](=O)[O-])cc1	-	-	-
CC1CCc2c(N3CCC(O)CC3)c(F)cc3c(=O)c(C(=O)O)cn1c23 (stereo not given)	.	99	99
Fc1ccc2cnc(-c3ccccc3)c(-c3ccc(C(F)(F)F)cc3)c2c1	.	-	-
CCCCCCOC(=O)C[N+](C)(C)CCOC1CC2CCC1(C)C2(C)C (stereo not given)	-	-	-
O=C(O)C[C@H](O)C[C@H](O)/C=C/c1c(C2CC2)nc2ccccc2c1-c1ccc(F)cc1	53	.	.
SMILES	BJeLR lethal	RN4220 kill	ugtP null kill
O=C([O-])c1ccccc1-[n+]1c(-c2ccccc2)cc(-c2ccccc2)cc1-c1ccccc1	-	97.8	98.3
COc1cccc(NC(=O)CCN2C(=O)c3ccccc3S2(=O)=O)c1	-	-	-
COc1ccccc1C(=O)NNC(=O)c1cccc(F)c1	-	-	-
Clc1ccc2c(N/N=C/c3cccc(Br)c3)ccnc2c1	-	.	.
CCOc1ccc(Cc2nnc(N)s2)cc1OCC	-	-	-
C[C@H]1O[C@@H](O[C@H]2[C@@H](O)C[C@H](O[C@H]3[C@@H](O)C[C@H](O[C@H]4CC[C@@]5(C)[C@H](CC[C@@H]6[C@@H]5C[C@@H](O)[C@]5(C)[C@@H](C7=CC(=O)OC7)CC[C@]65O)C4)O[C@@H]3C)O[C@@H]2C)C[C@H](O)[C@@H]1O	102.0	.	.
O=C(N/N=C\c1ccc([N+](=O)[O-])s1)c1cncc(Br)c1	-	.	.
NC(=O)c1ccc(NC(=O)c2cncn2-c2ccccc2)cc1	-	-	-
CC(=O)n1cc(N(C(=O)CCl)c2ccc([N+](=O)[O-])cc2)c2ccccc21	-	-	-
COC(=O)c1ccc(C(=O)OC)c(NC(=O)N2c3ccccc3Sc3ccccc32)c1	-	-	-
COC(=O)CCC(=O)N1CCOCCOCCOCC1	-	-	-
CCOc1ccc(/C=C/C(=O)c2cc(Br)ccc(=O)c2O)cc1	.	-	90
CC(=O)Oc1cccc(NC(=O)c2cccc(C(=O)Nc3cccc(OC(C)=O)c3)c2)c1	-	-	-
Cc1nc2cc(-c3ccccc3)sc2c(=O)n1N	78.6	-	-
O=C(NC(=S)Nc1ccc(S(=O)(=O)Nc2nccs2)cc1)c1ccccc1F	-	-	-
CC1CCCCC1N(C)C1CCN(C(=O)CNC(=O)/C=C/c2cccc(Cl)c2)CC1 (stereo not given)	90.1	-	-
CC(C)(C)NS(=O)(=O)c1ccc(CCC(=O)Nc2ccc3c(c2)OCCO3)cc1	-	-	-
O=S(=O)(Nc1ccc(-c2csc(-c3ccccc3)n2)cc1)c1ccc(F)cc1	-	-	-
O=C(Nc1cccc(NC(=O)c2c(F)cccc2F)n1)c1c(F)cccc1F	-	-	-
CNC(=O)c1c(NC(=O)C2=COCCO2)sc2c1CCN(C(=O)OC)C2	-	94	97
Oc1ccccc1N=Nc1nc(-c2ccccc2)c(-c2ccccc2)[nH]1	67	.	.
Cc1cc(C)cc(NC(=O)/C=C/c2ccc([N+](=O)[O-])s2)c1	-	-	-
CCCCc1cc(=O)oc2c(CN(C)C)c(O)ccc12	-	-	-
COc1ccc2c(c1)CCCC2NS(=O)(=O)OCC(Cl)(Cl)Cl (stereo not given)	-	-	-
COC(=O)c1ccc(C2C(C(=O)c3cc4ccccc4o3)=C(O)C(=O)N2c2cc(C)on2)cc1 (stereo not given)	-	.	.
SMILES	BJeLR lethal	RN4220 kill	ugtP null kill
O=C(/C=C(\O)c1ccc(Cl)cc1)C(=O)NNC(=O)C(O)(c1ccccc1)c1ccccc1	.	-	92
COc1ccc(/C=N\N2CCN(Cc3ccccc3Cl)CC2)cc1	-	.	.
Cc1cccc(C(=O)NCC(=O)NNC(=O)c2ccccc2O)c1	-	-	-
Cc1cc(C(=O)NC2CCCN(Cc3ccc(Cl)cc3)C2)no1 (stereo not given)	-	-	-
CC[C@@]1(O)C(=O)OCc2c1cc1n(c2=O)Cc2cc3c(CN(C)C)c(O)ccc3nc2-1	85	-	-
Cc1ccc(S(=O)(=O)N2CCN(C(=O)COC(=O)CCOc3ccccc3)CC2)c(C)c1	.	-	-
O=C(Nc1nc2c(Cl)cccc2s1)c1ccc([N+](=O)[O-])o1	-	100	100
Cc1ccc(/C=N/NC(=O)c2cc(-c3ccncc3)nc3ccccc23)o1	59	.	.
C=CCn1c(Sc2ncc([N+](=O)[O-])s2)n[nH]c1=O	-	-	89.4
Cc1nc2ccccc2nc1NN=Cc1ccc(O)cc1O	.	-	-
CCN(CC)c1ccc(C=C2C(=O)NC(=S)NC2=O)cc1	51.4	-	-
O=C(Cc1cccc([N+](=O)[O-])c1)Nc1ccc(C(=O)N2CCOCC2)cc1	.	-	-
COC(=O)N1CCc2c(sc(NC(=O)C3=COCCO3)c2C#N)C1	-	-	-
COc1ccc(S(=O)(=O)N2CCOCC2)cc1NC(=O)CCNC(=O)c1ccc(Br)cc1	108	-	-
CCOC(=O)c1c(C)[nH]c(C(=O)COC(=O)CN2C(=O)C3CCCCC3C2=O)c1C (stereo not given)	-	-	-
Cc1ccc(O)c(C(=O)CC(=O)c2ccc(Cl)cc2)c1	-	100	101
Oc1cc2c(cc1C(c1ccc(Cl)c(Cl)c1)N1CCCC1)OCO2 (stereo not given)	-	-	87
COc1ccc(Nc2c3c(nc4ccccc24)CCCC3)cc1OC	-	-	-
O=C(Nc1nnc(-c2ccccc2Cl)o1)c1ccco1	-	-	-
O=C(NN=Cc1ccc([N+](=O)[O-])o1)c1cc(-c2cccc(Br)c2)nc2ccccc12	.	115	100
COc1ccc(NC(=O)COC(=O)Cn2cnc3ccccc3c2=O)cc1OC	-	-	-
CC(C)(C)C(=O)CSc1ncnc2c1cnn2Cc1ccccc1	-	-	-
